Six compounds from PubChem BioAssay (EPA / NIEHS) can be followed below.

One may read the AC50 as the concentration giving half of the maximal activity seen.

Molecules are shown by their SMILES. Records with an inconclusive call do not appear. Activity calls are given as the source filed them. How the source made its calls: active means hit-call score of the fitted dose curve at least 0.9, where 1 is the maximum; inconclusive means response in the unintended direction; inactive means score below 0.9.

human Sirtuin 3 (SIRT3), SIRT3 (gene 23410), sequence (Q9NTG7 whole entry, looked up): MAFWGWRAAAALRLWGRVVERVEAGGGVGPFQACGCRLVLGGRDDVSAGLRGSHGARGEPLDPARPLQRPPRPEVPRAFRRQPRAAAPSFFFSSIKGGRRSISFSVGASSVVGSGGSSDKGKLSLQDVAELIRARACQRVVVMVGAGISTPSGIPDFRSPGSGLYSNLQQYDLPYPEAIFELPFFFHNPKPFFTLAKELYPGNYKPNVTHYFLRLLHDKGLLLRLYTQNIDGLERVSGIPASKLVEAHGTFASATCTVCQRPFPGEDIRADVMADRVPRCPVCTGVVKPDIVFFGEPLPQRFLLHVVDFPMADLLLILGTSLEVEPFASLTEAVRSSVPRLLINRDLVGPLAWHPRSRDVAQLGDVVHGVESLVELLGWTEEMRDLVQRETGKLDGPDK

The target in this experiment is human Sirtuin 3 (SIRT3), SIRT3 (gene 23410) (UniProt Q9NTG7). As to the kind of experiment: NVS_ENZ_hSIRT3: NovaScreen (NVS) Enzymatic Assay for human Sirtuin 3 (SIRT3) (AID 2283222). In outline:
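Cell-free enzyme assay with recombinant protein and fluorescent substrate, product separated by electrophoretic mobility shift; read 1 hour after dosing. Screened in duplicate at 25 uM, then singleton concentration-response up to 50 uM; loss of signal versus DMSO.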
As for `FC(F)C(F)(F)OCC(Cn1cncn1)c1ccc(Cl)cc1Cl` (stereo unspecified), the AC50 was 25 µM (active).

As for `COc1ccc(C(=CC(=O)N2CCOCC2)c2ccc(Cl)cc2)cc1OC`, the outcome was inactive.

Take `C[Si](Cn1cncn1)(c1ccc(F)cc1)c1ccc(F)cc1`: the compound was called inactive.

For `CC[C@H](C)[C@H]1O[C@]2(C=C[C@@H]1C)C[C@@H]1C[C@@H](C/C=C(\C)[C@@H](O[C@H]3C[C@H](OC)[C@@H](O[C@H]4C[C@H](OC)[C@@H](NC)[C@H](C)O4)[C@H](C)O3)[C@@H](C)/C=C/C=C3\CO[C@@H]4[C@H](O)C(C)=C[C@@H](C(=O)O1)[C@]34O)O2`, the AC50 was 1.25 µM (active).

As for `CC(C)[C@H](C(=O)O[C@H](C#N)c1cccc(Oc2ccccc2)c1)c1ccc(Cl)cc1`, the result was inactive.

`N#CSCSC#N`: the result was inactive.
